MCF10A rerep: induces DNA re-replication in MCF 10a normal breast cells. Potency, µM (series often up to 46.1 µM), usual class: activators. hit rate 2.9% among 350,000. MCF 10A DNA re-replication, Hoechst nuclear intensity, 48 h; also: nearly all actives have a fitted effect of over 50% in size
KB-3-1 tox: kills parental KB-3-1 adenocarcinoma cells | KB-3-1 viability, CellTiter-Glo ATP luminescence, 72 h | Potency, µM (titrated, usually from 46.1 µM), usual class: cytotoxic | hit rate 1.4% among 400,000; also: nearly all actives have a fitted effect of over 60% in size
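KB-3-1 cells, DMEM (no phenol red) + 10% FBS; compound by pin transfer, 72 h, 37 °C. Readout: CellTiter-Glo luminescence after 10 min. Data normalized, curve-fitted.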
D3 antag: blocks the human D3 dopamine receptor. P35462. D3R cells, DiscoveRx beta-arrestin luminescence, antagonist mode; hits give low values. max response, negative = inhibition, %. hit rate 2.5% among 360,000. AID 652054; in the data active = max response below about -50%; inconclusive = no clear call, values can overlap the other calls
Target sequence (P35462 whole entry, looked up): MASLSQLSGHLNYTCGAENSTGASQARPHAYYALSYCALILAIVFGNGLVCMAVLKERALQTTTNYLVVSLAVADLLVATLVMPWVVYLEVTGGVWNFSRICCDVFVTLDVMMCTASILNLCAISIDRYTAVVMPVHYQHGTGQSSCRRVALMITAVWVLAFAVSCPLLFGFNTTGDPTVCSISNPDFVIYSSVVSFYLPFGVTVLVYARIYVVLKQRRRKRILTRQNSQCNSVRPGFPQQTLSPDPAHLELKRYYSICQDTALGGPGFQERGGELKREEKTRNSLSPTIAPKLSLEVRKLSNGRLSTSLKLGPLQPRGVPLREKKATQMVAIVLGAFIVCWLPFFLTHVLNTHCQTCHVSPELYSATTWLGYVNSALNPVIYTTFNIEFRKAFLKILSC
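Cells expressing the human receptor were seeded at 1500 cells/well, incubated overnight at 37 degrees C in 5% CO2, then exposed to library compounds with dopamine controls for 90 minutes at 37 degrees C before luminescent detection.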
SW480 rerep: DNA re-replication induction in SW480 cells | SW480 DNA re-replication, Hoechst DNA content imaging, 48 h | Potency, µM (doses to about 46.1 µM), hits mostly activators | hit rate 1.8% among 340,000 | AID 624297; also: nearly all actives have a fitted effect of over 55% in size
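Readout is total intensity of Hoechst-stained nuclei, excited at 405 nm and collected at 500-530 nm. Compound treatment lasted 48 hr at 37 C in 5% CO2 before staining.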
KB-V1 MDR tox: kills drug-selected multidrug resistant KB-V1 cells | KB-V1 MDR cells viability, CellTiter-Glo, 72 h | Potency, µM (top dose mostly 46.1 µM), most hits filed as cytotoxic | hit rate 3.4% among 400,000; also: nearly all actives have a fitted effect of over 60% in size
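Luminescent ATP read-out (CellTiter-Glo, 10 min) measures survival of drug-selected KB-V1 MDR cells after 72 h, 37 degrees C compound exposure. Medium: phenol-red-free DMEM, 10% FBS. Values from fitted concentration-response curves.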
DRD3 agonist: D3 dopamine receptor (human) agonism | P35462 | D3R DiscoveRx beta-arrestin cells, luminescence, 90 min | max activation, % | hit rate 0.58% among 410,000; in the data active = max activation above about 30%
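Agonist-mode cell screen: cells plated at 1500/well and incubated overnight at 37 °C, then exposed to library compounds for 90 min at 37 °C. Detection reagent was added for 30–60 min at room temperature, and luminescence was read.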
Large screens that a line does not name were inactive; ! = not confirmed by another sample. Most compounds without a hit are left out; they make up all but 8.9% or so of the library. Unless noted, calls follow the shape of the dose curve; as a rule, active = well fitted curve in the direction sought with a large enough effect; inconclusive = small, poorly fitted or top-dose-only effect, or another doubt; inactive = no such curve, though single readings can be large; an effect the other way counts as inactive or inconclusive.

Cc1ccccc1S(=O)(=O)N1C[C@H]2CON(C)[C@H]2C[C@H]1c1cccc(Oc2ccccc2)c1	MCF10A rerep inconclusive, SW480 rerep 8.2µM
CCN=C1S/C(=C\c2cc(OCC)c(O)cc2Br)C(=O)N1CC	MCF10A rerep 18µM, KB-3-1 tox inconclusive, SW480 rerep inconclusive
Cc1cccc(C)c1NC(=O)CN(CC(=O)O)CC(=O)O	none (no result: KB-3-1 tox, D3 antag, KB-V1 MDR tox)
Cc1ccccc1C(=O)/C(C#N)=N/Nc1c(C)n(C)n(-c2ccccc2)c1=O	D3 antag inconclusive, SW480 rerep inconclusive, KB-V1 MDR tox 0.46µM
O=S(=O)(c1ccc(Cl)cc1)N1CCC(N2CCCCCC2)CC1	MCF10A rerep inconclusive, D3 antag -66.8
COc1cccc(C2CC(c3cccs3)=NN2C(=O)CSc2nc3ccccc3s2)c1OC (centres undefined)	MCF10A rerep inconclusive, KB-3-1 tox inconclusive, SW480 rerep inconclusive, KB-V1 MDR tox 12µM
Cc1ccc(/C=C/c2onc(C)c2S(=O)(=O)N2CCC(C(=O)NCC(C)c3ccccc3)CC2)cc1 (centres undefined)	none (no result: MCF10A rerep, D3 antag, SW480 rerep)
CNc1ccc(/C=C/c2ccccc2)cc1	KB-3-1 tox inconclusive (no result: MCF10A rerep, D3 antag, SW480 rerep, DRD3 agonist)
COCCC(=O)N1CCCC(C(=O)c2ccccc2SC)C1 (centres undefined)	D3 antag -58.8
COc1cccc(NC(=O)Nc2nc(SC)ns2)c1	SW480 rerep inconclusive, KB-V1 MDR tox inconclusive
CC(=O)NC(C)c1cc(Cl)c2cccnc2c1O (centres undefined)	MCF10A rerep 3.3µM, SW480 rerep inconclusive (no result: D3 antag, DRD3 agonist)
CC12CCC=CC1=C(C=O)C1C2CCC2(C)C(O)CCC12 (centres undefined)	MCF10A rerep inconclusive, KB-3-1 tox 18.4µM, KB-V1 MDR tox inconclusive
Cc1nn(-c2ccccc2)c(N)c1N=Nc1cccnc1	none
COc1ccc(S(=O)(=O)N2CCOCC2)cc1C(=O)NCc1c(C)nn(Cc2ccccc2)c1C	KB-V1 MDR tox inconclusive
CCCOC(=O)C1=C(C)NC2=C(C(=O)CCC2)C1c1cccs1 (centres undefined)	KB-V1 MDR tox 23.1µM
CC(Nc1ccc(Cl)cc1)c1cc(Cl)ccc1O (centres undefined)	D3 antag -54.6
CCCc1nc(SCC(=O)c2ccc(OC)cc2)c2ccccc2n1	MCF10A rerep inconclusive, DRD3 agonist 33
COc1ccc(CC(=O)N/N=C(\C)c2cccnc2)cc1	none
Cc1ccc(C(C)C)c(OCC(O)CN2CCN(c3ccccc3F)CC2)c1 (centres undefined)	none (no result: MCF10A rerep, KB-3-1 tox, D3 antag, SW480 rerep, KB-V1 MDR tox)
COc1cccc(C(=O)NNC(=O)C(=O)Nc2ccc(C)cc2)c1	KB-V1 MDR tox inconclusive
COc1c(Cl)cc(Cl)cc1/C=N/NC(=O)c1nnn(-c2nonc2N)c1CN1CCC(C)CC1	MCF10A rerep 5.8µM, SW480 rerep inconclusive, KB-V1 MDR tox inconclusive
COc1ccc(C(=O)C2CCCN(Cc3cccn3-c3ccc(Cl)cn3)C2)c(OC)c1 (centres undefined)	KB-3-1 tox inconclusive, KB-V1 MDR tox 12µM
COc1ccc(CCNC(=O)CCc2cn(Cc3ccccc3Cl)c3ccccc23)c(OC)c1	none (no result: MCF10A rerep, KB-3-1 tox, D3 antag, SW480 rerep, KB-V1 MDR tox)
COc1cccc(OCCCCN2CCCCC2)c1	MCF10A rerep inconclusive, D3 antag -83
COCCN(CC(=O)NC1CCCCC1)C(=O)/C=C/C(=O)c1ccc(OC)cc1O	MCF10A rerep 6.5µM, KB-3-1 tox 18µM, SW480 rerep inconclusive, KB-V1 MDR tox inconclusive
CCOC(=O)c1ccc(-n2c(=S)sc3c(=O)[nH]c(C)nc32)cc1	DRD3 agonist 51
COC(=O)C1=C(C)Nc2c(c(=O)n(C)c(=O)n2C)C1c1cccs1 (centres undefined)	none
COC1=C(Br)C(=O)c2nc(C)ccc2C1=O	D3 antag -118.5 (no result: MCF10A rerep, SW480 rerep)
Cc1cc(C)c2c(=O)[nH]c(SCc3ccc([N+](=O)[O-])cc3)nc2n1	D3 antag -68.7
CN1CCN(CCCNC(=O)c2ccc(NC(=O)C3=CSCCO3)cc2)CC1	none
O=C(N/N=C/c1ccc(-c2ccccc2Cl)o1)c1ccccc1	MCF10A rerep 29µM, KB-3-1 tox inconclusive, D3 antag inconclusive, SW480 rerep inconclusive, KB-V1 MDR tox inconclusive
CCOC(=O)c1c(NC(=O)C(C)Sc2cn(CCNC(=O)c3ccccc3OC)c3ccccc23)sc2c1CCC2 (centres undefined)	KB-V1 MDR tox inconclusive (no result: MCF10A rerep, D3 antag, SW480 rerep)
Cc1ccc(NC(=S)NNC(=S)Nc2cccc(C(F)(F)F)c2)cc1	none
O=C(c1ccccc1)N(C1=NCCCCS1)c1ccccc1	KB-V1 MDR tox inconclusive
COc1ccc(NC(=O)c2c(NC(=O)C(F)(F)F)sc3c2CCCCC3)cc1	none (no result: MCF10A rerep, D3 antag, SW480 rerep)
CC1CN(CCCOc2ccc([N+](=O)[O-])cc2)CC(C)O1 (centres undefined)	KB-V1 MDR tox inconclusive
CCN1CCc2c(sc(-n3cccc3)c2C(C)NC(=O)Nc2ccccc2C)C1 (centres undefined)	none (no result: MCF10A rerep, KB-3-1 tox, D3 antag, SW480 rerep, KB-V1 MDR tox)
CCS(=O)(=O)N1CCC(c2nc(-c3ccc(C(F)(F)F)cc3)no2)CC1	KB-3-1 tox 6.51µM
COc1ccc(COC(=O)NC2CCN(S(=O)(=O)c3ccc(OC)cc3)CC2)cc1	KB-V1 MDR tox 7.3µM
Cc1oc2ncn(C)c(=O)c2c1C(=O)NCCCN1CCCC(C)C1 (centres undefined)	none (no result: MCF10A rerep, D3 antag, SW480 rerep)
CCn1c(C(=O)N2CCC(C(=O)N3CCN(c4ccc(OC)cc4)CC3)CC2)cc2sccc21	none (no result: MCF10A rerep, D3 antag, SW480 rerep)
Oc1ccc(-c2nc(-c3ccc(O)c(O)c3)cs2)cc1	MCF10A rerep inconclusive, KB-3-1 tox 0.517µM, SW480 rerep 1.46µM, KB-V1 MDR tox 2.06µM
Cc1c(CC(=O)N2CCN(C(=O)C3COc4ccccc4O3)CC2)c(=O)oc2cc(O)c(Cl)cc12 (centres undefined)	SW480 rerep inconclusive, KB-V1 MDR tox inconclusive
COc1ccc(-c2nc(CS(=O)(=O)CC(=O)NCCc3cc(OC)ccc3OC)c(C)o2)cc1	KB-V1 MDR tox 8.2µM
COc1ccc(S(=O)(=O)NCc2ccc(C(=O)NCCN(C)Cc3ccccc3)cc2)cc1	D3 antag -62 (no result: MCF10A rerep, SW480 rerep)
O=c1c2ccccc2nc(/C=C/c2cc(Br)ccc2O)n1CCO	MCF10A rerep 15µM, KB-3-1 tox inconclusive, SW480 rerep inconclusive, KB-V1 MDR tox inconclusive
Cc1ccc(Cn2c(=N)c(C(=O)NC3CCCCC3)cc3c(=O)n4ccccc4nc32)cc1	MCF10A rerep 2.6µM, SW480 rerep 2.3µM
CCS(=O)(=O)Nc1ccc(-c2cc(-c3ccccc3)c3cc(C)ccc3n2)cc1	MCF10A rerep 14.6µM, SW480 rerep inconclusive
Cc1cccc(NC(=O)c2cc(NC(=O)c3ccco3)ccc2N2CCCCC2)c1	MCF10A rerep 11.6µM
Cc1ccc(N=Nc2ccc(O)c3ncccc23)cc1C	KB-3-1 tox inconclusive, D3 antag -69, SW480 rerep inconclusive

Source: PubChem
